Screening data as filed in PubChem.
This is a sample that favours compounds with a hit; in the whole collection about 4.6% have one here.
Wee1 degr inh = inhibitors of human Wee1 degradation; P30291; HeLa Luc-Wee1K328M stability, luciferase luminescence; 100% = proteasome inhibitor MG132 effect; reporter increase, % at 5 µM; 1.2% of 220,000 active;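 active = activation above the mean of all tested compounds plus 3 SD, set per screening run, cut at about 8.8% in these data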;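 note: cells exposed to compound for 20 h before luminescence read; 0% = DMSO alone and 100% = MG132 at 30 µM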
Target sequence (P30291 whole entry K328M): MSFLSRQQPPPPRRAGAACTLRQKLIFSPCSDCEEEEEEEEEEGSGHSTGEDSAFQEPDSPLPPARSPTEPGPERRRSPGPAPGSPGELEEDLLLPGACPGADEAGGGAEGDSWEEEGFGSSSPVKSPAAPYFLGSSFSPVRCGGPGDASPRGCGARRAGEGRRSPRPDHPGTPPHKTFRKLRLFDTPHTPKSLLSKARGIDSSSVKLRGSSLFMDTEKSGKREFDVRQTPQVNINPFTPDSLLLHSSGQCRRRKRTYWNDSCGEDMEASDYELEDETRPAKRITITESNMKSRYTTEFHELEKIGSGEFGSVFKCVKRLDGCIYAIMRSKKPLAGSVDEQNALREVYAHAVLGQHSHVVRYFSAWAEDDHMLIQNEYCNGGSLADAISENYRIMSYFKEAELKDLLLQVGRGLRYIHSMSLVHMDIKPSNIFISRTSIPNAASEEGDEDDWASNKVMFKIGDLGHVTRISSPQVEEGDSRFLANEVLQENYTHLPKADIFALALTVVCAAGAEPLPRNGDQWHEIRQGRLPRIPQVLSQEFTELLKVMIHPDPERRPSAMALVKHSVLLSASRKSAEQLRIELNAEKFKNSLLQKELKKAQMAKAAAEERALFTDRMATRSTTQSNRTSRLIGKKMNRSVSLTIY
DAX1 inh-1 = inhibits human nuclear receptor DAX1; inhibition, % at 6.75 µM; 0.99% of 340,000 active; P51843; HEK293 Gal4-DAX1 luciferase reporter, luminescence;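 active = inhibition above the mean over all tested compounds plus 3 SD, cut at about 4.2% in these data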;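 note: 0% = DAX1-transfected cells with DMSO and 100% = empty-vector control cells with DMSO; inhibition shows as a rise in luminescence from relieved DAX1 repression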
hgDAF12 agonist = agonists of H. glycines DAF-12 nuclear receptor. HEK293 GAL4-hgDAF12 UAS-luciferase reporter, agonist luminescence; normalized to butyrate control. activation, % at 6.8 µM. 1.8% of 370,000 active;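 active = activation above a cutoff set at the mean of all screened compounds plus 3 SD, cut at about 10% in these data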;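 note: 0% = DMSO wells and 100% = sodium butyrate wells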
DAX1 inh-2 = blocks DAX1 repression of SF-1 activated StAR promoter. HEK293T StAR-luciferase reporter, SF-1/DAX-1 repression relief. inhibition, % at 6.8 µM. 1.1% of 370,000 active. AID 652010;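 active = inhibition above the mean over all tested compounds plus 3 SD, cut at about 3.6% in these data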;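 note: 0% = DAX-1 cells with DMSO and 100% = cells lacking DAX-1 with DMSO; higher inhibition means more luminescence from relief of DAX-1 repression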
ssDAF12 agonist = activators of S. stercoralis DAF-12 nuclear receptor; HEK293 ssDAF-12/GRIP1 lit1-tk-luc reporter, luminescence; % of 3 µM dafachronic acid response; activation, % at 6.8 µM; 1% of 370,000 active;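 active = activation above the mean over all tested compounds plus 3 SD, cut at about 0.9% in these data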;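 note: 0% = DMSO-only wells and 100% = 3 µM delta7-dafachronic acid wells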
hcDAF12 agonist = H. contortus DAF-12 activation, primary screen; activation, % at 6.8 µM; 1.4% of 370,000 active; HEK293 hcDAF-12 lit1-tk-luc reporter, luminescence; 0% DMSO, 100% Δ7-dafachronic acid;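 active = activation above the mean of all tested compounds plus 3 SD, cut at about 5.5% in these data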;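 note: 100% = response to 3 µM Δ7-dafachronic acid high control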
* hit, by the source's call.

How did CC1(C(=O)NS(=O)(=O)c2cccc(F)c2)CCN1C(=O)Cc1ccccc1 (centres undefined) do in these assays?
hgDAF12 agonist: 0; DAX1 inh-2: 0; ssDAF12 agonist: -1; hcDAF12 agonist: 2

Results for Cc1cc(C)nc(/N=C(\N)N2CCc3ccccc32)n1 ?
Wee1 degr inh: 1; DAX1 inh-1: 1; hgDAF12 agonist: 11*; DAX1 inh-2: 1; ssDAF12 agonist: -1; hcDAF12 agonist: 1

Results for CCOC(=O)N1CCC(NC(=O)CN2C(=O)CSc3ncccc32)CC1 ?
Wee1 degr inh: 0; DAX1 inh-1: 5.0*; hgDAF12 agonist: -2; DAX1 inh-2: 0; ssDAF12 agonist: -1; hcDAF12 agonist: 5

What do the screens show for `CN(Cc1ccccc1)C(=O)COC(=O)CN1C(=O)c2ccccc2C1=O`?
DAX1 inh-1: 1; hgDAF12 agonist: 1; DAX1 inh-2: 1; ssDAF12 agonist: -1; hcDAF12 agonist: -1

How did C/C(CC(=O)Nc1ccc2c(c1)OCCO2)=N\NC(=O)c1cccc(O)c1 do in these assays?
DAX1 inh-1: 6.4*; hgDAF12 agonist: 5; DAX1 inh-2: 1; ssDAF12 agonist: -1; hcDAF12 agonist: 1

What do the screens show for `CCc1ccc(NC(=O)c2ccc3ncsc3c2)cc1`?
Wee1 degr inh: 6

What do the screens show for `N#Cc1ccccc1OCCN1C(=O)c2ccccc2C1=O`?
Wee1 degr inh: -1; DAX1 inh-1: 2; hgDAF12 agonist: 3; DAX1 inh-2: 1; ssDAF12 agonist: -1; hcDAF12 agonist: 4

How did c1cncc(CNc2cccc(-c3nc4ccccc4[nH]3)c2)c1 do in these assays?
Wee1 degr inh: 1; DAX1 inh-1: -1; hgDAF12 agonist: 11*; DAX1 inh-2: 1; ssDAF12 agonist: -1; hcDAF12 agonist: 4

Results for COCCNc1nc2cc(-c3ccc(C)cc3)sc2c(=O)n1C ?
hgDAF12 agonist: 12*; DAX1 inh-2: 3.8*; ssDAF12 agonist: 1.0*; hcDAF12 agonist: 3

Results for Cn1c(NCc2cccs2)nc2ccccc21 ?
Wee1 degr inh: -2; DAX1 inh-1: 2; hgDAF12 agonist: 8; DAX1 inh-2: 1; ssDAF12 agonist: 1.7*; hcDAF12 agonist: 6.1*

Results for C=CCn1c(SCC(C)=O)nc2scc(-c3ccc(C)o3)c2c1=O ?
DAX1 inh-1: 4.7*; hgDAF12 agonist: 5; DAX1 inh-2: 1; ssDAF12 agonist: -1; hcDAF12 agonist: 1

Results for O=C(NCC1CCCCC1)c1cccc([N+](=O)[O-])c1 ?
DAX1 inh-1: 2; hgDAF12 agonist: 3; DAX1 inh-2: 0; ssDAF12 agonist: -1; hcDAF12 agonist: 0

What do the screens show for `COc1ccc(Cl)cc1-c1cc(C(=O)NCc2ccc(F)cc2)[nH]n1`?
hgDAF12 agonist: -4; DAX1 inh-2: 0; ssDAF12 agonist: -1; hcDAF12 agonist: -1

How did COc1ccc(OCc2cc(C(=O)N3CCSCC3)no2)c(Cl)c1 do in these assays?
DAX1 inh-1: 1; hgDAF12 agonist: 10; DAX1 inh-2: 3.9*; ssDAF12 agonist: 0; hcDAF12 agonist: 3

How did CC(C)C[C@H]1CN(CCCC[C@H]2CNC(=O)C(=O)N2CCC2CCCCC2)C(=O)C(=O)N1CC1CCCCC1 do in these assays?
hgDAF12 agonist: 1; DAX1 inh-2: -1; ssDAF12 agonist: -1; hcDAF12 agonist: 0

What do the screens show for `COc1ccc(OCc2cc(C(=O)N3CCC(c4ccccc4)CC3)no2)c(Cl)c1`?
DAX1 inh-1: 0; hgDAF12 agonist: 7; DAX1 inh-2: 3; ssDAF12 agonist: -1; hcDAF12 agonist: 1

What do the screens show for `CCOC(=O)N1CCc2c(sc3nc4n(c(=O)c23)N=C(c2ccc(OC)cc2)CS4)C1`?
Wee1 degr inh: -1; DAX1 inh-1: 1; hgDAF12 agonist: 3; DAX1 inh-2: 0; ssDAF12 agonist: -1; hcDAF12 agonist: -1

Results for CC1(C(=O)NCC2CCOCC2)Cc2c(-c3cccc(C(F)(F)F)c3)ccnc2O1 (centres undefined) ?
hgDAF12 agonist: 2; DAX1 inh-2: -2; ssDAF12 agonist: -1; hcDAF12 agonist: -2

What do the screens show for `C=CCN1C(=O)[C@@H](CC(=O)N2CCOCC2)[C@]2(C(=O)OC)CCCCC=C12`?
hgDAF12 agonist: 3; DAX1 inh-2: 0; ssDAF12 agonist: -1; hcDAF12 agonist: 0

How did O=C(CNC(=O)c1ccco1)OCc1cccc(Cl)c1 do in these assays?
Wee1 degr inh: 9.4*; DAX1 inh-1: 1; hgDAF12 agonist: 0; DAX1 inh-2: 0; ssDAF12 agonist: -1; hcDAF12 agonist: 2

How did C=CCn1c(COc2ccc(OC)cc2)nnc1SCn1nnc2ccccc2c1=O do in these assays?
Wee1 degr inh: 1; DAX1 inh-1: 2; hgDAF12 agonist: -1; DAX1 inh-2: 0; ssDAF12 agonist: 6.3*; hcDAF12 agonist: -2

How did CCN(CC)S(=O)(=O)c1ccc(N2CCCC2)c(NC(=O)Cc2cc(OC)c(OC)c(OC)c2)c1 do in these assays?
DAX1 inh-1: 4.7*; hgDAF12 agonist: 0; DAX1 inh-2: -1; ssDAF12 agonist: -1; hcDAF12 agonist: -2

How did CCN1CCCC1CNC(=O)C1CCN(C(=O)c2cc3sccc3n2Cc2ccc(F)cc2)CC1 (centres undefined) do in these assays?
Wee1 degr inh: 12*; DAX1 inh-1: -1; hgDAF12 agonist: -3; DAX1 inh-2: 0; ssDAF12 agonist: -1; hcDAF12 agonist: 1

What do the screens show for `O=c1[nH]c2ccc(NC(=S)Nc3ccc(F)cc3)cc2[nH]1`?
Wee1 degr inh: 9.7*; DAX1 inh-1: -1; hgDAF12 agonist: -1; DAX1 inh-2: 0; ssDAF12 agonist: -1; hcDAF12 agonist: -1

Results for C/C(CC(=O)Nc1ccc(N(C)C)cc1)=N\NC(=O)C(=O)NCc1ccccc1 ?
Wee1 degr inh: 9.9*; DAX1 inh-1: 1; hgDAF12 agonist: -1; DAX1 inh-2: 0; ssDAF12 agonist: -1; hcDAF12 agonist: -1

How did CN1CCN([C@H]2CS(=O)(=O)N[C@@H]2COCc2ccccc2)CC1 do in these assays?
hgDAF12 agonist: -2; DAX1 inh-2: 0; ssDAF12 agonist: -1; hcDAF12 agonist: 1

How did C=CCN(c1ccc(C(=O)NCCCn2ccnc2)cc1)S(C)(=O)=O do in these assays?
DAX1 inh-1: -1; hgDAF12 agonist: 3; DAX1 inh-2: 0; ssDAF12 agonist: -2; hcDAF12 agonist: 0

Results for NC(Cc1ccc(Cl)cc1)c1csc(Nc2ccc(C(=O)NCCCO)cn2)n1 (centres undefined) ?
hgDAF12 agonist: 2; DAX1 inh-2: 0; ssDAF12 agonist: -2; hcDAF12 agonist: -1
